About 1,700 (3.3%) of roughly 52,000 compounds were called active. Rule as the data show it: active = survival mostly below about 52% (no sharp cut-off); inactive = mostly above about 56%. Many of the other results were omitted from the sample, so actives are more common in it than they were.
What follows are molecules tested on Wild type (assay: S. aureus survival, RN4220 and DeltatarO strains – OD600, teichoic acid synthesis inhibitors, primary screen (AID 463173)). Details: S. aureus RN4220 wild type/DeltatarO growth, OD600, 18 h, stronger effect = lower value, screened at 18.75 µg/mL (by protocol).

Row | Compound | survival
1 | Cc1ccc(CNC(=O)CN2C(=O)CCc3cc(S(=O)(=O)N4CCCCC4)ccc32)cc1 | 91% (inactive)
2 | NC(=O)C1CCN(C(=O)c2ccc3c(c2)N(Cc2cccc(Cl)c2)C(=O)c2ccccc2S3(=O)=O)CC1 | 69% (inactive)
3 | COc1cc2c(c(OC)c1)C(c1cccc(F)c1F)CC(=O)N2 (centres undefined) | 82% (inactive)
4 | O=C(CSc1nnnn1Cc1ccccc1)Nc1ccccc1 | 114% (inactive)
5 | CCN1C(=O)c2ccccc2S(=O)(=O)c2ccc(C(=O)NCc3ccc(OC)cc3)cc21 | 97% (inactive)
6 | CCOC(=O)c1ccc2c(c1)[C@@H]1C=CC[C@@H]1[C@H](c1cccc(OC)c1OC)N2 | 0% (active)
7 | CCc1ccc2ncc3c(-c4ccccc4)nn(-c4ccccc4)c3c2c1 | 7% (active)
8 | O=C(Nc1ccc2nn(-c3ccccc3)nc2c1)c1cc2ccccc2o1 | 80% (inactive)
9 | O=C(c1cn(CCOc2ccccc2F)c2ccccc12)C1CCCCC1 | 3% (active)
10 | COc1cc2c(cc1NS(=O)(=O)c1cccc(C#N)c1)n(C)c(=O)n2C | 76% (inactive)
11 | CC(C)(C)C(=O)NCC(c1ccc2c(c1)OCO2)N1CCOCC1 (centres undefined) | -2% (active)
12 | CC(C)Sc1ncc(Cl)c(C(=O)Nc2ccc(S(=O)(=O)N(C)c3ccccc3)cc2)n1 | 78% (inactive)
13 | Cc1nnc(SCC(=O)N(C2CCCCC2)C2CCCCC2)[nH]c1=O | 117% (inactive)
14 | CCCOc1ccc(NC(=O)CC2C(=O)N(c3ccc(C)cc3)C(=O)N2C(C)C)cc1 (centres undefined) | 133% (inactive)
15 | CCc1ccccc1NC(=O)CN1C(=O)CCSc2ccc(S(=O)(=O)N3CCCC3)cc21 | 124% (inactive)
16 | O=C(NCCc1csc(-c2cccc(F)c2)n1)c1ccco1 | 69% (inactive)
17 | CCOc1ccccc1CNC(=O)c1cnn(-c2ccc(C)cc2)c1-n1cccc1 | 10% (active)
18 | Cc1nc2c(C(=O)NCc3ccccc3Cl)c[nH]n2c(=O)c1Cc1cccc(Cl)c1 | -15% (active)
19 | CC(=O)c1ccc(NC(=O)CC2Nc3cc(C)c(C)cc3NC2=O)cc1 (centres undefined) | 78% (inactive)
20 | COc1cccc(CSc2nnc(-c3ccc(F)cc3)o2)c1 | 113% (inactive)
21 | CCCSCCCNC(=O)C1CCCN(C(=O)c2cnn(-c3ccccc3)c2-n2cccc2)C1 (centres undefined) | 107% (inactive)
22 | O=C(O)c1cccc(NC(=O)c2cccc(S(=O)(=O)Nc3cccc(F)c3)c2)c1 | 169% (inactive)
23 | COc1ccc(NC(=O)c2oc3ccc(S(=O)(=O)N4CCCCC4)cc3c2C)cc1Cl | 73% (inactive)
24 | CCOc1ccc(-n2c(SCC(=O)Nc3ccc(F)cc3)nc3c([nH]c4ccccc43)c2=O)cc1 | 88% (inactive)
25 | CCOc1cccc2sc(NC(=O)c3ccc(S(=O)(=O)N4CCCCC4C)cc3)nc12 (centres undefined) | 10% (active)

Row | Compound | survival
26 | Cc1ccc(C)c(N2CCN(c3nc4ccccc4c(=O)n3-c3ccccc3)CC2)c1 | 10% (active)
27 | CC(=O)c1ccc(NC(=O)Cn2cc3c(n2)CCCC3)cc1 | 82% (inactive)
28 | CCN(CCCNC(=O)CSc1cc(=O)n(C)c2ccccc12)c1ccccc1 | 77% (inactive)
29 | Cn1nc(C(=O)NCCc2ccc(Cl)cc2)c2c1-c1ccccc1SC2 | 82% (inactive)
30 | Cc1ncc(CO)c2c1Oc1nc(-c3ccc(Cl)cc3)nc(SCC(=O)N3CCCCC3)c1C2 | 79% (inactive)
31 | Cc1ccc2oc(=O)n(Cc3ccccc3Cl)c2c1 | -2% (active)
32 | Cc1cc(-n2c(C)nc3ccccc3c2=O)ccc1NC(=O)c1cccc([N+](=O)[O-])c1C | -2% (active)
33 | COCCCNC(=O)C(=O)NCC(c1ccc2c(c1)OCO2)N1CCOCC1 (centres undefined) | 87% (inactive)
34 | COc1ccccc1CNC(=O)CCC1N=C2c3ccccc3N=C(SCc3cccc(Cl)c3)N2C1=O (centres undefined) | 82% (inactive)
35 | O=C(NCC1CCN(Cc2cccc(Cl)c2)CC1)Nc1cc(Cl)ccc1Cl | -1% (active)
36 | CCN(Cc1ccccc1)C(=O)Cn1cc(S(=O)(=O)Cc2cccc(Cl)c2)c2ccccc21 | 75% (inactive)
37 | CCOC(=O)c1c(NC(=O)C(C)Oc2ccc(Cl)c(C)c2)sc2c1CCCC2 (centres undefined) | 50% (inactive)
38 | O=C(CN1C(=O)C(c2ccc(F)cc2)=NC12CCCCCC2)Nc1ccc(F)c(Cl)c1 | 76% (inactive)
39 | CSc1ncc(C(=O)NCc2ccc(F)cc2)c(-c2ccccc2)n1 | 87% (inactive)
40 | Cc1ccc(-n2ncc3c(NCc4ccccc4)ncnc32)cc1Cl | -6% (active)
41 | Fc1ccc(Nc2nc(SCc3ccc(Cl)cc3)nc3ccccc23)cc1 | 90% (inactive)
42 | CCc1ccc(OCC(=O)Nc2ccc(Cl)c(-c3nc4cc(C)cc(C)c4o3)c2)cc1 | 51% (inactive)
43 | CCOC(=O)Cc1ccc(NC(=O)NCc2cccn2Cc2ccccc2)cc1 | -6% (active)
44 | CCN(C(=O)c1cc2c(s1)-c1ccccc1OC2)c1cccc(C(F)(F)F)c1 | 14% (active)
45 | COc1ccc(CNC(=O)c2cc(=O)[nH]c3ccc(S(=O)(=O)N4CCCC4)cc23)c(OC)c1 | 60% (inactive)
46 | COc1ccccc1-c1ncnn1-c1sc2c(c1C#N)CCCCC2 | 1% (active)
47 | CCOC(=O)c1cc(S(=O)(=O)Nc2cc(OC)ccc2OC)[nH]n1 | 123% (inactive)
48 | CCOc1ccc(-n2c(SCc3nc(-c4ccccc4C)no3)nnc2-c2ccccc2)cc1 | 84% (inactive)
49 | CCc1ccc2nc(N(CCN(CC)CC)C(=O)c3ccco3)sc2c1 | 53% (inactive)
50 | Cc1ccc(NC(=O)c2c(C)nn(-c3ccccc3)c2-n2cccc2)c(Cl)c1 | 78% (inactive)

Row | Compound | survival
51 | O=C(c1cc2c(=O)oc3ccccc3c2s1)N1CCN(c2cccc(Cl)c2)CC1 | 145% (inactive)
52 | Cc1nn(-c2nc(-c3ccc(F)cc3)cc(C(F)(F)F)n2)c(C)c1Br | -2% (active)
53 | Cc1ccc(NC(=O)CN2C(=O)C3(SCC(=O)N3c3ccc(F)c(F)c3)c3ccccc32)c(C)c1 (centres undefined) | 69% (inactive)
54 | Cc1nnc(SCc2cc(=O)n3c(C)cccc3n2)s1 | 81% (inactive)
55 | CC1CCc2nc3ncn(Cc4ccccc4C#N)c(=O)c3cc2C1 (centres undefined) | 71% (inactive)
56 | COC(=O)c1cc2oc3ccccc3c2n1Cc1cccc(C)c1 | 3% (active)
57 | Cc1ccccc1OCCn1c(CCNC(=O)C2CCCCC2)nc2ccccc21 | 90% (inactive)
58 | COC(=O)c1ccc([C@@H]2Nc3c(C)cc(C)cc3[C@@H]3C=CC[C@@H]32)cc1 | 87% (inactive)
59 | Cn1cnc(S(=O)(=O)N2CCCC(C(=O)Nc3ccc(OC(F)(F)F)cc3)C2)c1 (centres undefined) | 19% (inactive)
60 | COc1ccc(Cn2ccc3nc(C)c(C(=O)NCc4cccc(OC)c4)cc3c2=O)cc1 | 75% (inactive)
61 | CC(C)CCNc1ccc(-c2ccc(Cl)cc2)nn1 | 106% (inactive)
62 | O=S(=O)(Nc1ccc(O)c(Sc2nc3ccccc3s2)c1)c1cc(Cl)ccc1Cl | 0% (active)
63 | COc1ccccc1OC(C)C(=O)Nc1cccc(-c2nc3ccccc3o2)c1 (centres undefined) | 3% (active)
64 | Cc1ccc(-n2nnnc2CNC(=O)c2ccc(F)cc2)cc1C | 124% (inactive)
65 | CCc1nnc2c3ccccc3nc(N3CCN(c4cc(Cl)ccc4C)CC3)n12 | 126% (inactive)
66 | CCCCNc1nc(Oc2ccc(=O)n(C)n2)nc(N(C)C)n1 | 83% (inactive)
67 | CC(=O)N1CCc2cc(Br)cc(S(=O)(=O)CCC(=O)N3CCN(c4cccc(C)c4C)CC3)c21 | 77% (inactive)
68 | CCCc1nc(C(C#N)c2ccc(F)cc2)c2nnn(Cc3ccccc3)c2n1 (centres undefined) | 109% (inactive)
69 | O=C(Nc1ccc2nc(-c3ccccc3)[nH]c2c1)c1ccco1 | 1% (active)
70 | CCOc1ccccc1NC(=O)NCCn1c(=O)oc2ccc(C)cc21 | 79% (inactive)
71 | Cc1ccc(CNC(=O)c2ccc3c(c2)CCN3S(=O)(=O)c2ccccc2)cc1 | 84% (inactive)
72 | CCc1ccc(CNC(=O)CSc2c3c(nc4ccc(Cl)cc24)CCCC3)cc1 | 76% (inactive)
73 | CCc1ccc(N2CC(c3nnc(NC(=O)c4ccco4)s3)CC2=O)cc1 (centres undefined) | 78% (inactive)
74 | CCN(CC)C(=O)C(C(F)(F)F)C(F)(F)F | 103% (inactive)
75 | COc1cccc(N2CCN(Cc3nnc(-c4ccc5c(c4)OCO5)o3)CC2)c1 | 102% (inactive)

Row | Compound | survival
76 | CCc1ccc(NC(=O)CN2C(=O)C3(SCC(=O)N3c3ccc(F)c(F)c3)c3ccccc32)cc1 (centres undefined) | 125% (inactive)
77 | CCc1ccc(CNC(=O)c2cc3c(=O)n(Cc4cccs4)ccc3nc2C)cc1 | 0% (active)
78 | O=C(Nc1cccc(C(F)(F)F)c1)c1ccc2snnc2c1 | 118% (inactive)
79 | O=C(c1cc2ccc3cccnc3c2[nH]1)N1CCN(c2ccc(Cl)cc2)CC1 | 91% (inactive)
80 | Cc1ccc(S(=O)(=O)C2(C(=O)Nc3ccc(C(C)C)cc3)CC2)cc1 | 64% (inactive)
81 | COc1ccc(OC)c(CNC(=O)CN(c2ccc(C)cc2)S(=O)(=O)N(C)C)c1 | 80% (inactive)
82 | CCCCCc1ccc(-c2ccc(C(=O)Oc3ccc(C(=O)OC)cc3)cc2)nc1 | 74% (inactive)
83 | COc1ccc(NC(=O)Cn2c(=O)n(CC3CCCO3)c(=O)c3ccccc32)c(OC)c1 (centres undefined) | 86% (inactive)
84 | CC1CCN(C(=O)Cn2cc(SCC(=O)NCc3ccccc3)c3ccccc32)CC1 | 86% (inactive)
85 | CCOc1ccccc1NC(c1nnc(-c2ccccc2)o1)c1ccc(F)cc1Cl (centres undefined) | 2% (active)
86 | COc1cccc(NC(=O)Cn2c(=O)ccc3cc(S(=O)(=O)N4CCC(C)CC4)ccc32)c1 | 73% (inactive)
87 | CC1=C(C(=O)Nc2ccccc2Br)C2(CCC(C)CC2)OC1=O (centres undefined) | 83% (inactive)
88 | O=C(CSc1c2c(nc3ccc(Cl)cc13)CCCC2)N1CCCCC1 | 29% (inactive)
89 | COc1ccc(-c2nc(CSCC(=O)N3CCN(c4ccccc4)CC3)c(C)o2)cc1 | 53% (inactive)
90 | CCOC(=O)C1CCN(S(=O)(=O)c2cc(-c3onc(C)c3C)ccc2C)CC1 | 81% (inactive)
91 | O=c1oc2ccccc2n1CCCOc1ccccc1Cl | 0% (active)
92 | COc1ccc(S(=O)(=O)Nc2cccc(-c3ccc(N4CCCCCC4)nn3)c2)cc1F | 71% (inactive)
93 | O=C(NCC1CCCCC1)C1CCCN1C(=O)NC1CCCCC1 (centres undefined) | 106% (inactive)
94 | CCc1nc2sc3c(N4CCCCC4)ncnc3c2c2c1CCCC2 | 136% (inactive)
95 | COc1cc(Cl)c(C)cc1NC(=O)Cn1cc(S(=O)(=O)N2CCN(c3ccccc3F)CC2)c2ccccc2c1=O | 68% (inactive)
96 | O=C(NCc1ccccc1Cl)c1cc2c(s1)-c1ccccc1SC2 | 74% (inactive)
97 | Oc1c(C(c2ccccc2)N2CCOCC2)sc2nc(-c3ccco3)nn12 (centres undefined) | 88% (inactive)
98 | Cc1cc(S(=O)(=O)Nc2ccc3oc4c(c3c2)CCCC4)ccc1Cl | 46% (inactive)
99 | COc1ccc(OC)c(-c2cc(C(=O)NC(C)c3ccccc3)no2)c1 (centres undefined) | -12% (active)
